Results published in PubChem BioAssay AID1159580 (chemical genetic matrix, 2015).
Hit rate of the full screen: of about 5,500 compounds, about 2,000 (36%) were called active. About 18% were inconclusive and are not listed. The list shows a part of the results. Unmarked numbers belong to inactive results. Rule as the data show it: active = normalized growth mostly below about 0.91 (no sharp cut-off); inconclusive = no clear call, values can overlap the other calls; inactive = mostly above about 0.92.

Experiment: chemical genetic growth profiling, strain panel (AID 1159580);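 also: tested at 20 µM; growth read once vehicle control cultures reached saturation at 30 °C; 1 = growth at the plate median or of vehicle wells; lower values mean less growth of the strain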
Details: S. cerevisiae deletion strains, growth OD

COc1cc(O)c(C(=O)c2ccccc2)cc1O
normalized growth (locus YAL013W, strain DEP1, hits give low values): 1.02 | normalized growth (locus YAL021C, strain ccr4, hits give low values): 1.01 | normalized growth (locus YAL026C, strain drs2, hits give low values): 0.963 | normalized growth (locus YAL030W, strain snc1, hits give low values): 1.01 | normalized growth (locus YBL061C, strain skt5, hits give low values): 1.01 | normalized growth (locus YBR009C, strain hhf1, hits give low values): 0.969 | normalized growth (locus YBR021W, strain FUR4, hits give low values): 1.07 | normalized growth (locus YBR023C, strain chs3, hits give low values): 0.985 | normalized growth (locus YBR171W, strain sec66, hits give low values): 1.01 | normalized growth (locus YBR229C, strain ROT2, hits give low values): 1.02 | normalized growth (locus YBR231C, strain swc5, hits give low values): 1.01 | normalized growth (locus YBR279W, strain paf1, hits give low values): 0.988 | normalized growth (locus YCL011C, strain gbp2, hits give low values): 0.971 | normalized growth (locus YCL016C, strain dcc1, hits give low values): 0.965 | normalized growth (locus YCL029C, strain bik1, hits give low values): 0.978 | normalized growth (locus YCL069W, strain vba3, hits give low values): 0.996 | normalized growth (locus YCR088W, strain abp1, hits give low values): 1 | normalized growth (locus YDL005C, strain med2, hits give low values): 1.01 | normalized growth (locus YDL035C, strain GPR1, hits give low values): 1.07 | normalized growth (locus YDL040C, strain nat1, hits give low values): 1 | normalized growth (locus YDL074C, strain BRE1, hits give low values): 1.01 | normalized growth (locus YDL101C, strain DUN1, hits give low values): 0.998 | normalized growth (locus YDL185W, strain tfp1, hits give low values): 0.972 | normalized growth (locus YDL192W, strain arf1, hits give low values): 0.971 | normalized growth (locus YDR001C, strain nth1, hits give low values): 1.02 | normalized growth (locus YDR069C, strain doa4, hits give low values): 1.02 | normalized growth (locus YDR101C, strain arx1, hits give low values): 1.01 | normalized growth (locus YDR137W, strain rgp1, hits give low values): 0.857 | normalized growth (locus YDR159W, strain sac3, hits give low values): 0.973 | normalized growth (locus YDR162C, strain NBP2, hits give low values): 1.02 | normalized growth (locus YDR195W, strain ref2): 1.03 | normalized growth (locus YDR297W, strain sur2, hits give low values): 0.99 | normalized growth (locus YDR318W, strain mcm21, hits give low values): 0.963 | normalized growth (locus YDR334W, strain swr1, hits give low values): 1.03 | normalized growth (locus YDR335W, strain msn5, hits give low values): 0.988 | normalized growth (locus YDR388W, hits give low values): 0.979 | normalized growth (locus YDR392W, strain spt3, hits give low values): 0.705 (active) | normalized growth (locus YDR502C, strain sam2, hits give low values): 0.965 | normalized growth (locus YEL003W, strain gim4, hits give low values): 0.985 | normalized growth (locus YEL037C, strain rad23, hits give low values): 1.01 | normalized growth (locus YEL061C, strain CIN8 (second series), hits give low values): 1.01 | normalized growth (locus YEL061C, strain CIN8, hits give low values): 1.03 | normalized growth (locus YER015W, strain faa2, hits give low values): 0.966 | normalized growth (locus YER016W, strain bim1, hits give low values): 1 | normalized growth (locus YER110C, hits give low values): 0.964 | normalized growth (locus YER111C, strain swi4, hits give low values): 1.02 | normalized growth (locus YER155C, strain BEM2 (second series), hits give low values): 0.764 (active) | normalized growth (locus YER155C, strain BEM2, hits give low values): 1.01 | normalized growth (locus YER167W, strain BCK2, hits give low values): 1 | normalized growth (locus YFR010W, strain ubp6, hits give low values): 1.03 | normalized growth (locus YGL078C, strain dbp3, hits give low values): 0.937 | normalized growth (locus YGL086W, strain mad1, hits give low values): 0.974 | normalized growth (locus YGL167C, strain pmr1, hits give low values): 0.999 | normalized growth (locus YGL173C, strain kem1, hits give low values): 1 | normalized growth (locus YGL227W, strain vid30, hits give low values): 1.01 | normalized growth (locus YGL240W, strain doc1, hits give low values): 0.944 | normalized growth (locus YGL248W, strain PDE1, hits give low values): 1.05 | normalized growth (locus YGL253W, strain hxk2, hits give low values): 1.04 | normalized growth (locus YGR135W, strain pre9, hits give low values): 0.923 | normalized growth (locus YGR252W, strain gcn5, hits give low values): 1 | normalized growth (locus YHR013C, strain ard1, hits give low values): 1.05 | normalized growth (locus YHR027C, strain rpn1, hits give low values): 1.02 | normalized growth (locus YHR079C, strain IRE1 (second series), hits give low values): 0.959 | normalized growth (locus YHR094C, strain hxt1, hits give low values): 0.974 | normalized growth (locus YHR129C, strain ARP1, hits give low values): 1.02 | normalized growth (locus YHR142W, strain chs7, hits give low values): 1.01 | normalized growth (locus YHR200W, strain rpn10, hits give low values): 0.968 | normalized growth (locus YIL066C, strain RNR3, hits give low values): 1.03 | normalized growth (locus YIL073C, strain SPO22, hits give low values): 1 | normalized growth (locus YIL125W, strain kgd1, hits give low values): 1 | normalized growth (locus YIR030C, strain dcg1, hits give low values): 0.976 | normalized growth (locus YJL092W, strain hpr5, hits give low values): 1.01 | normalized growth (locus YJL095W, strain BCK1 (second series), hits give low values): 0.996 | normalized growth (locus YJL095W, strain BCK1, hits give low values): 0.978 | normalized growth (locus YJL115W, strain asf1, hits give low values): 1.02 | normalized growth (locus YJL129C, strain trk1, hits give low values): 0.948 | normalized growth (locus YJL134W, strain LCB3, hits give low values): 1 | normalized growth (locus YJL154C, strain vps35, hits give low values): 1.02 | normalized growth (locus YJL164C, strain tpk1, hits give low values): 0.958 | normalized growth (locus YJL166W, strain qcr8, hits give low values): 0.993 | normalized growth (locus YJL168C, strain set2, hits give low values): 0.989 | normalized growth (locus YJL187C, strain SWE1 (second series), hits give low values): 0.993 | normalized growth (locus YJL187C, strain SWE1, hits give low values): 0.996 | normalized growth (locus YKL009W, strain mrt4, hits give low values): 0.892 | normalized growth (locus YKL068W, hits give low values): 0.982 | normalized growth (locus YKL085W, strain MDH1 (second series), hits give low values): 0.97 | normalized growth (locus YKL085W, strain MDH1, hits give low values): 0.97 | normalized growth (locus YKL160W, strain elf1, hits give low values): 0.945 | normalized growth (locus YKR001C, strain vps1, hits give low values): 1.01 | normalized growth (locus YKR026C, strain gcn3, hits give low values): 1.02 | normalized growth (locus YKR091W, strain srl3, hits give low values): 1.01 | normalized growth (locus YLL001W, strain dnm1, hits give low values): 0.951 | normalized growth (locus YLL026W, hits give low values): 1.01 | normalized growth (locus YLL041C, strain sdh2, hits give low values): 1.01 | normalized growth (locus YLR027C, strain aat2, hits give low values): 1.01 | normalized growth (locus YLR039C, strain RIC1, hits give low values): 0.963 | normalized growth (locus YLR058C, strain SHM2, hits give low values): 1.01 | normalized growth (locus YLR102C, strain apc9, hits give low values): 0.97 | normalized growth (locus YLR221C, strain rsa3, hits give low values): 0.988 | normalized growth (locus YLR258W, strain gsy2, hits give low values): 0.962 | normalized growth (locus YLR262C, strain YPT6 (second series), hits give low values): 0.768 (active) | normalized growth (locus YLR268W, strain sec22, hits give low values): 0.976 | normalized growth (locus YLR320W, strain mms22, hits give low values): 0.944 | normalized growth (locus YLR330W, strain CHS5, hits give low values): 1.02 | normalized growth (locus YLR342W, strain FKS1, hits give low values): 0.993 | normalized growth (locus YLR357W, strain rsc2, hits give low values): 0.994 | normalized growth (locus YLR370C, strain arc18, hits give low values): 1 | normalized growth (locus YLR371W, strain rom2, hits give low values): 0.966 | normalized growth (locus YLR384C, strain iki3, hits give low values): 0.996 | normalized growth (locus YLR418C, strain cdc73, hits give low values): 1.03 | normalized growth (locus YML016C, strain PPZ1, hits give low values): 1.01 | normalized growth (locus YML032C, strain rad52, hits give low values): 0.967 | normalized growth (locus YML120C, strain ndi1, hits give low values): 0.965 | normalized growth (locus YML124C, strain tub3, hits give low values): 0.97 | normalized growth (locus YMR058W, strain fet3, hits give low values): 1.02 | normalized growth (locus YMR078C, strain ctf18, hits give low values): 0.952 | normalized growth (locus YMR125W, strain sto1, hits give low values): 1.01 | normalized growth (locus YMR129W, hits give low values): 1 | normalized growth (locus YMR205C, strain PFK2, hits give low values): 0.991 | normalized growth (locus YMR223W, strain ubp8, hits give low values): 0.932 | normalized growth (locus YMR231W, strain pep5, hits give low values): 1.01 | normalized growth (locus YMR307W, strain GAS1, hits give low values): 1.19 | normalized growth (locus YNL067W, strain RPL9B, hits give low values): 1.01 | normalized growth (locus YNL071W, strain lat1, hits give low values): 0.982 | normalized growth (locus YNL209W, strain ssb2, hits give low values): 0.947 | normalized growth (locus YNL233W, strain BNI4, hits give low values): 1.04 | normalized growth (locus YNL248C, strain rpa49, hits give low values): 1.03 | normalized growth (locus YNL250W, strain rad50, hits give low values): 0.924 | normalized growth (locus YNL271C, strain bni1, hits give low values): 0.951 | normalized growth (locus YNL298W, strain CLA4, hits give low values): 0.995 | normalized growth (locus YNL307C, strain MCK1, hits give low values): 0.971 | normalized growth (locus YNL322C, strain KRE1 (second series), hits give low values): 0.973 | normalized growth (locus YNR049C, strain mso1, hits give low values): 1.03 | normalized growth (locus YNR052C, strain pop2, hits give low values): 0.96 | normalized growth (locus YOL012C, strain htz1): 1.3 | normalized growth (locus YOL147C, strain pex11, hits give low values): 0.979 | normalized growth (locus YOR001W, strain rrp6, hits give low values): 0.995 | normalized growth (locus YOR061W, strain CKA2, hits give low values): 1.01 | normalized growth (locus YOR069W, strain VPS5, hits give low values): 0.999 | normalized growth (locus YOR070C, strain gyp1, hits give low values): 0.983 | normalized growth (locus YOR080W, strain dia2, hits give low values): 1.02 | normalized growth (locus YOR083W, strain WHI5, hits give low values): 0.933 | normalized growth (locus YOR106W, strain vam3, hits give low values): 0.917 | normalized growth (locus YOR136W, strain idh2, hits give low values): 0.977 | normalized growth (locus YOR144C, strain elg1, hits give low values): 0.976 | normalized growth (locus YOR184W, strain ser1, hits give low values): 1.07 | normalized growth (locus YOR265W, strain rbl2, hits give low values): 1.01 | normalized growth (locus YOR270C, strain vph1, hits give low values): 0.974 | normalized growth (locus YOR290C, strain snf2, hits give low values): 0.946 | normalized growth (locus YOR316C, strain cot1, hits give low values): 0.958 | normalized growth (locus YPL051W, strain arl3, hits give low values): 0.924 | normalized growth (locus YPL078C, strain atp4, hits give low values): 0.952 | normalized growth (locus YPL106C, strain sse1, hits give low values): 0.943 | normalized growth (locus YPL240C, strain hsp82, hits give low values): 0.997 | normalized growth (locus YPR119W, strain clb2, hits give low values): 0.95 | normalized growth (locus YPR141C, strain kar3, hits give low values): 0.96 | normalized growth (locus YPR163C, strain tif3, hits give low values): 0.94 | normalized growth (locus YPR167C, strain met16, hits give low values): 0.953 | normalized growth (strain wtn01, hits give low values): 0.998
